Source: PubChem BioAssay
Hits are enriched below; roughly 2.3% of the tested compounds scored in any of these assays.
Rin1-Abl PPI inh = inhibitors of human Rin1-Abl protein interaction; TR-FRET Rin1/Abl binding, biochemical; inhibition, % at 7.35 µM; hit rate 0.4% among 360,000; in the data active = inhibition above about 5%, passing the limit was not always enough
Rpn11 inh = inhibitors of human proteasome Rpn11. O00487. human 26S proteasome, Ub4-pepOG fluorescence polarization; 20S core pre-blocked with epoxomicin. inhibition, % at 20 µM. hit rate 0.59% among 360,000;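 active = inhibition at 20 µM, scaled to each plate's controls, above about 33%, limit read from the data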
IDE cell activ = IDE (human) activation, cell-based | P14735 | HEK cells, FAbeta-B cleavage, fluorescence polarization; 0% vehicle, 100% cell-free pure enzyme wells | activation, % at 5.96 µM | hit rate 0.073% among 340,000 | AID 493087;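 active = activation above the mean of all tested compounds plus 3 SD, set per screening campaign, cut at about 17% in these data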
IDE cell inh = cellular human IDE inhibition; P14735; AID 434962; inhibition, % at 5.59 µM; hit rate 0.41% among 320,000; HEK cells, FAbetaB cleavage, fluorescence polarization;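 active = percent inhibition above the average of all tested compounds plus 3 SD, set per screening campaign, cut at about 16% in these data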;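 also: IDE supplied by intact live HEK cells; FP after avidin binding of uncleaved biotin substrate so inhibition keeps polarization high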
Calb FLC = affects C. albicans growth with fluconazole; growth inhibition, % (concentration not given with the values); C. albicans CaCi-2 (fluconazole-resistant clinical isolate) + fluconazole, Alamar Blue growth, 48 h; hit rate 0.57% among 300,000;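 active = growth inhibition above about 58% in most replicates, limit read from the data, passing the limit was not always enough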;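 also: all wells also contain fluconazole at 8 µg/ml as a sub-toxic cotreatment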
TPT1 inhibitor = inhibitors of Candida albicans tRNA 2'-phosphotransferase TPT1 | recombinant caTPT1, FP RNA substrate dephosphorylation | inhibition, % at 5 µM | hit rate 0.81% among 300,000;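 active = inhibition above the mean of all tested compounds plus 3 SD, set per screening campaign, cut at about 24% in these data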
Rpn11 confirm = confirmation of human proteasome Rpn11 inhibitors; AID 602318; hit rate 29% among 1,900; purified human 26S proteasome, Ub4-pepOG fluorescence polarization; proteasome pretreated with epoxomicin; inhibition, % at 20 µM; shares compounds with Rpn11 inh
MMP-2 inh = counter-screen for RPN11 inhibitors: inhibition of human MMP-2. shares compounds with Rpn11 inh. AID 602330. inhibition, % at 20 µM. recombinant MMP-2, FRET peptide cleavage fluorescence. hit rate 4% among 1,900;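 also: human MMP-2 activated beforehand with APMA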
Target sequence (P08253 whole entry, looked up): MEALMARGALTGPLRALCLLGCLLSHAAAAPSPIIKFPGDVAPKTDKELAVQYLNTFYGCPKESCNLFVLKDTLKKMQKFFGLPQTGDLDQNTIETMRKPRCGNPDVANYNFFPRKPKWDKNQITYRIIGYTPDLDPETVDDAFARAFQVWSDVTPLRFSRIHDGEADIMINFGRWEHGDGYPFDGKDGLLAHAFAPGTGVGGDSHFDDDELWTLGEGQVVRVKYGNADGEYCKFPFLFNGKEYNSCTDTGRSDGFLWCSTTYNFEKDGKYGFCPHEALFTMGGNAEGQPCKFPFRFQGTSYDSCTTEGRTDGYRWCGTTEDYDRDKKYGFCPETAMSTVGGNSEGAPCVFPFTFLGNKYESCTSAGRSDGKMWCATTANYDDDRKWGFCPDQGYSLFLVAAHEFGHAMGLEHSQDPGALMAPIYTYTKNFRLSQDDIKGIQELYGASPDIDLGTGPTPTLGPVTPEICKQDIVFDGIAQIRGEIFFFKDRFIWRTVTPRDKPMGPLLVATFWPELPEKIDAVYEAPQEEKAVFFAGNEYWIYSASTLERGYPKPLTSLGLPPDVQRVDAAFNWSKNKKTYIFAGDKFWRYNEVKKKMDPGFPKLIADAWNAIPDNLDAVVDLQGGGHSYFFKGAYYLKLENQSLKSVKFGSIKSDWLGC
Thrombin inh = counter-screen for RPN11 inhibitors: inhibition of bovine thrombin. shares compounds with Rpn11 inh. bovine thrombin cleavage of Ub4-pepOG, fluorescence polarization. inhibition, % at 20 µM. hit rate 13% among 1,900. AID 602333;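 active = mean inhibition at least 40% at 20 µM, or signal 3 deviations below plate average, so some actives read negative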
Numbers stand for hits; – = inactive; ? = inconclusive; · = no result given; + = active, no number. Rule as the data show it, unless noted: active = inhibition above about 40%; inactive = the rest.

SMILES	Rin1-Abl PPI inh	Rpn11 inh	IDE cell activ	IDE cell inh	Calb FLC	TPT1 inhibitor	Rpn11 confirm	MMP-2 inh	Thrombin inh
C#CCOc1ccc(C2C(C#N)=C(N)Oc3cc(O)ccc32)cc1 (stereo not drawn)	–	52	–	–	–	–	–	–	–
O=C(N/N=C/c1ccco1)c1ccc2nc[nH]c2c1	–	–	–	–	–	–	·	·	·
Cc1cccc(OC(C)C(=O)Nc2ccc(N3CCCCC3)cc2)c1 (stereo not drawn)	–	–	–	–	–	–	·	·	·
COc1cc(/C=C2\SC(=Nc3c(C)n(C)n(-c4ccccc4)c3=O)NC2=O)ccc1O	–	90	–	·	·	·	–	–	–
O=C(Nc1ccc(-c2nc3cc(Cl)ccc3c(=O)o2)cc1)c1ccco1	–	50	–	–	–	–	–	–	–
COc1cc(/C=C/c2ccc3c(Br)cc(Br)c(O)c3n2)ccc1O	–	43	–	–	–	–	–	–	–
FC(F)(F)c1ccccc1Cc1c(-c2cccc(Br)c2)nc2c3ccccc3ccn12	–	41.8	·	·	·	·	–	–	–
CNC(=O)/C(C#N)=C/c1c(N2CCN(c3ccc(OC)cc3)CC2)nc2c(C)cccn2c1=O	–	56	–	–	–	–	–	–	–
Cc1cccn2c(=O)c3cc(C(=O)NC4CCCC4)c(=N)n(C4CCCC4)c3nc12	–	134	–	–	–	–	–	–	–
CC(=O)COc1c(-c2ccco2)oc2ccccc2c1=O	–	–	–	·	–	·	·	·	·
COc1ccc(N2CCN(C(=O)CNC(=O)Cn3cnc4sc(C)c(C)c4c3=O)CC2)cc1	–	–	–	–	–	–	·	·	·
O=C(NCc1ccco1)C1CCCCN1S(=O)(=O)c1ccc(F)cc1 (stereo not drawn)	–	+	–	–	–	–	–	–	–
Cc1cccn2c(=O)c3cc(C(N)=S)c(=N)n(CCCN4CCOCC4)c3nc12	–	51	–	–	–	–	–	49	–
O=C(N/N=C/c1cc(Cl)ccc1O)c1ccc(Br)cc1	–	166	–	–	·	–	177	–	–
O=C(Nc1ccccc1C(=O)Nc1nnc(C(F)(F)F)s1)c1ccccc1	–	35	–	–	–	–	–	–	–
O=[N+]([O-])c1cccc(-c2ccc(/C=N/Nc3nc(N4CCCCC4)nc(N4CCCCC4)n3)o2)c1	–	–	–	–	–	–	·	·	·
Cc1cc(C)c(C(=O)/C=C/c2cccs2)c(=O)[nH]1	–	45	–	–	–	–	–	–	–
COc1ccc(C(=O)Nc2nc3nc(-c4ccccc4)cc(=O)n3[nH]2)cc1	–	69	–	·	·	·	–	–	–
Cc1cccc(N2CCN(C(=O)c3ccc(N4CCCC4=O)cc3)CC2C)c1 (stereo not drawn)	–	–	–	–	–	–	·	·	·
Cc1sc(NC(=O)c2cccs2)c(C(=O)OC(C)C)c1C	–	50	–	–	–	–	–	–	–
O=C1NNC(c2ccccc2)=N/C1=C\c1ccco1	–	–	–	–	–	–	·	·	·
CC(C)(CNC(=O)CNC(=O)c1ccc(Cl)cc1Cl)N1CCOCC1	–	–	–	·	·	·	·	·	·
Cc1ccc(Cc2c(-c3cccc(Br)c3)nc3ccc(Cl)cn23)cc1	–	42	·	·	·	·	–	–	–
CSCCC(NC(=O)c1ccco1)C(=O)NNC(=O)c1n[nH]c(=O)c2ccccc12 (stereo not drawn)	–	–	–	–	·	·	·	·	·
COc1ccc(/C=C2\CCCC3C2=NN(C(=O)CSc2ncn[nH]2)C3c2ccc(OC)cc2)cc1 (stereo not drawn)	–	41	–	–	–	–	–	–	–
CCOC(=O)Cc1csc(NC(=O)c2ccc(Br)s2)n1	·	·	·	–	–	–	·	·	·
Cc1cnc(C(=O)N2CCc3c([nH]c4ccccc34)C2c2ccc(F)cc2)cn1 (stereo not drawn)	–	–	–	–	?	–	·	·	·
